The source of these data is ChEMBL document CHEMBL1961873, “Compounds: GSK PKIS; Assays: Nanosyn kinase panel” (2012).

Test [1] concerns the target Ribosomal protein S6 kinase alpha-6 (Homo sapiens) (UniProt Q9UK32). The note with it: at 1 µM.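 Note: each value is a mean inhibition of RSK4 from a GSK PKIS panel screen.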
Test [2] addresses T1, Serine/threonine-protein kinase Sgk1 (Homo sapiens) (UniProt O00141).
T1 sequence (whole entry): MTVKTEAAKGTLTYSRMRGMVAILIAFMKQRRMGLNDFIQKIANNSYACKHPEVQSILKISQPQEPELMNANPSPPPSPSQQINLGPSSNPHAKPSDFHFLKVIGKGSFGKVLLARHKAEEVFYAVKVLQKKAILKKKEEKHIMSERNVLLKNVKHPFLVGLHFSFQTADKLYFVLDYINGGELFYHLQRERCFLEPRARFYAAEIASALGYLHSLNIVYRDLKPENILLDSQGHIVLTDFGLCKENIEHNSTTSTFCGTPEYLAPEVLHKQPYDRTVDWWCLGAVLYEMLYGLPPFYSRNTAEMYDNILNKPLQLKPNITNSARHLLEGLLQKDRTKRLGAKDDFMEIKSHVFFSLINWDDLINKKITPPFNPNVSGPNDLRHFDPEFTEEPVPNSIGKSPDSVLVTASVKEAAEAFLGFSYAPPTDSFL
The note with it: at 0.1 µM.

Test [3] has as its target T1, Serine/threonine-protein kinase Sgk1 (Homo sapiens). The conditions noted are these: at 1 µM.
Test [4] has as its target T2, Serine/threonine-protein kinase Sgk2 (Homo sapiens) (UniProt Q9HBY8).
T2 sequence (whole entry): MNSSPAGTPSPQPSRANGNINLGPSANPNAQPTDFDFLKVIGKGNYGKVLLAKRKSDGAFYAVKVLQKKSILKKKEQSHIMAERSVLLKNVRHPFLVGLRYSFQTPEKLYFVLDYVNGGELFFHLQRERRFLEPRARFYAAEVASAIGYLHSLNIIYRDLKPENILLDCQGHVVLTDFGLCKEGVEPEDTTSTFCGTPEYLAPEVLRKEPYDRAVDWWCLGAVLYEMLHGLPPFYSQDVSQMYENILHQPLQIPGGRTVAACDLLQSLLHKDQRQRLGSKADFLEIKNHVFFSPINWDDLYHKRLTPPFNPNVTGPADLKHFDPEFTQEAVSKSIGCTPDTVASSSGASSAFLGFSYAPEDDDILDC
The conditions noted are these: at 0.1 µM.

Test [5] deals with T2, Serine/threonine-protein kinase Sgk2 (Homo sapiens). The note with it: at 1 µM.
For test [6], the target named is T3, Serine/threonine-protein kinase Sgk3 (Homo sapiens) (UniProt Q96BR1).
T3 sequence (whole entry): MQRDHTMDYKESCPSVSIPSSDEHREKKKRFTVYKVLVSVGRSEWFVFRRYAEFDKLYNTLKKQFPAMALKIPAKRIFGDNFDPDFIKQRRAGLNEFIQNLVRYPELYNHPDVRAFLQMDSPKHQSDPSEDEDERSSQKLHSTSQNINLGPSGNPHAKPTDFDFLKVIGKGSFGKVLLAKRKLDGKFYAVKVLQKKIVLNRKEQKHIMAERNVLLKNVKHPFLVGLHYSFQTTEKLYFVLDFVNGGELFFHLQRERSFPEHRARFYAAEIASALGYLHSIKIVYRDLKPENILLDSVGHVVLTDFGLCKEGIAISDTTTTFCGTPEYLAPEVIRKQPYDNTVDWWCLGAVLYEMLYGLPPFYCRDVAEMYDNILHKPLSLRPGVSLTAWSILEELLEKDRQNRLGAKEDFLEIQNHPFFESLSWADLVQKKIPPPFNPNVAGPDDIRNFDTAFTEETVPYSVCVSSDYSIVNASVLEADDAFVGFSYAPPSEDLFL
The note with it: at 0.1 µM.

For test [7], the target named is T3, Serine/threonine-protein kinase Sgk3 (Homo sapiens). The conditions noted are these: at 1 µM.
In test [8] the target is 5'-AMP-activated protein kinase catalytic subunit alpha-1 (Homo sapiens) (UniProt Q13131). The conditions noted are these: at 0.1 µM.
Chain of 5'-AMP-activated protein kinase catalytic subunit alpha-1 (Homo sapiens) (Q13131 whole entry, looked up): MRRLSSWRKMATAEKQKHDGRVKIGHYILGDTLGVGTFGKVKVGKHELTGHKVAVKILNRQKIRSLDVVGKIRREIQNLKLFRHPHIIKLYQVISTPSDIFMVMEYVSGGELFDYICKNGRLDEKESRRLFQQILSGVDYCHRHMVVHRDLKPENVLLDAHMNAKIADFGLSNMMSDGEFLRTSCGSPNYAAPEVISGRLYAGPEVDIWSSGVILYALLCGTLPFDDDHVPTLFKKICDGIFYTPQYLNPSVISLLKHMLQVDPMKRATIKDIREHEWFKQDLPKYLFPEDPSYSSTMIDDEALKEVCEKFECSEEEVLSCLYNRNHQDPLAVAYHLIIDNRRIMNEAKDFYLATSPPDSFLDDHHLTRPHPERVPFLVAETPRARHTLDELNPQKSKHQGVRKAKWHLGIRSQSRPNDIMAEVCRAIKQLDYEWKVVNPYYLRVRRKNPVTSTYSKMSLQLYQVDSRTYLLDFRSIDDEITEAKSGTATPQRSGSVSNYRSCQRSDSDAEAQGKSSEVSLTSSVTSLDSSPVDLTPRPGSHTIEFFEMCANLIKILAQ
For test [9] the target is unchanged. The conditions noted are these: at 1 µM.
In test [10] the target is 5'-AMP-activated protein kinase catalytic subunit alpha-2 (Homo sapiens) (UniProt P54646). The conditions noted are these: at 0.1 µM.
Chain of 5'-AMP-activated protein kinase catalytic subunit alpha-2 (Homo sapiens) (P54646 whole entry, looked up): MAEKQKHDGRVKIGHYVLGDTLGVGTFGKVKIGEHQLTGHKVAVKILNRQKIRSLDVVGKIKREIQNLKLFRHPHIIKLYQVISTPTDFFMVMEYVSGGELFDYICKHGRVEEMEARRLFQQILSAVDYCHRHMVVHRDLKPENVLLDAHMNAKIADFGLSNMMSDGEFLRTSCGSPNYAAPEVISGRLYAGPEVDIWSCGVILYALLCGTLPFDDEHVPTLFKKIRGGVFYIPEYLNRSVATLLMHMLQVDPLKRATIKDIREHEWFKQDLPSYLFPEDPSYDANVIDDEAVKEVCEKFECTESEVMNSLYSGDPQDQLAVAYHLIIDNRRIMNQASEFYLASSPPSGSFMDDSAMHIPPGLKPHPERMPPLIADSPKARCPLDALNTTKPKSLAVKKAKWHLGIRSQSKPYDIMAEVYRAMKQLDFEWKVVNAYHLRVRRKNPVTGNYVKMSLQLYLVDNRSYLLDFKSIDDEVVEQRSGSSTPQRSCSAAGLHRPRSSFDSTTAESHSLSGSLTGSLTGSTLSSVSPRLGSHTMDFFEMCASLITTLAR
The target is the same in test [11]. The note with it: at 1 µM.
The target of test [12] is T4, NUAK family SNF1-like kinase 1 (Homo sapiens) (UniProt O60285).
T4 sequence (whole entry): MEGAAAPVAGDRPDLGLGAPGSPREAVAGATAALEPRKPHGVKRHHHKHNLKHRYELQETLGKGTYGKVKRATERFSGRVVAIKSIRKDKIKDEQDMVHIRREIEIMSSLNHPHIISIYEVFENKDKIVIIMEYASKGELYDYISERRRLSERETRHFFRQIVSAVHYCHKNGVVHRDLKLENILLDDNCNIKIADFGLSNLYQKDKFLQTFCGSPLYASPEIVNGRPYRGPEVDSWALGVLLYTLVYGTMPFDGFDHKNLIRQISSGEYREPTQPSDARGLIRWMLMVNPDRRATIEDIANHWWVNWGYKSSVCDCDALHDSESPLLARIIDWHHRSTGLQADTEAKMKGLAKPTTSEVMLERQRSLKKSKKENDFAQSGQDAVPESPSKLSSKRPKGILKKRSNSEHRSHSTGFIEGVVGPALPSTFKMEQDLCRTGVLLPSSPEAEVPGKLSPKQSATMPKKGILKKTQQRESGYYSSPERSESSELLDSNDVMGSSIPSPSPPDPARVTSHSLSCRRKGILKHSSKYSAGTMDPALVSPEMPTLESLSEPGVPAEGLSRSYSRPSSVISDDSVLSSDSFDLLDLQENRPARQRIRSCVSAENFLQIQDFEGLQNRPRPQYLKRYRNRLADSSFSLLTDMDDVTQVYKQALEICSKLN
The conditions noted are these: at 0.1 µM.

Test [13] addresses T4, NUAK family SNF1-like kinase 1 (Homo sapiens). The note with it: at 1 µM.
The target in test [14] is T5, Serine/threonine-protein kinase BRSK1 (Homo sapiens) (UniProt Q8TDC3).
T5 sequence (whole entry): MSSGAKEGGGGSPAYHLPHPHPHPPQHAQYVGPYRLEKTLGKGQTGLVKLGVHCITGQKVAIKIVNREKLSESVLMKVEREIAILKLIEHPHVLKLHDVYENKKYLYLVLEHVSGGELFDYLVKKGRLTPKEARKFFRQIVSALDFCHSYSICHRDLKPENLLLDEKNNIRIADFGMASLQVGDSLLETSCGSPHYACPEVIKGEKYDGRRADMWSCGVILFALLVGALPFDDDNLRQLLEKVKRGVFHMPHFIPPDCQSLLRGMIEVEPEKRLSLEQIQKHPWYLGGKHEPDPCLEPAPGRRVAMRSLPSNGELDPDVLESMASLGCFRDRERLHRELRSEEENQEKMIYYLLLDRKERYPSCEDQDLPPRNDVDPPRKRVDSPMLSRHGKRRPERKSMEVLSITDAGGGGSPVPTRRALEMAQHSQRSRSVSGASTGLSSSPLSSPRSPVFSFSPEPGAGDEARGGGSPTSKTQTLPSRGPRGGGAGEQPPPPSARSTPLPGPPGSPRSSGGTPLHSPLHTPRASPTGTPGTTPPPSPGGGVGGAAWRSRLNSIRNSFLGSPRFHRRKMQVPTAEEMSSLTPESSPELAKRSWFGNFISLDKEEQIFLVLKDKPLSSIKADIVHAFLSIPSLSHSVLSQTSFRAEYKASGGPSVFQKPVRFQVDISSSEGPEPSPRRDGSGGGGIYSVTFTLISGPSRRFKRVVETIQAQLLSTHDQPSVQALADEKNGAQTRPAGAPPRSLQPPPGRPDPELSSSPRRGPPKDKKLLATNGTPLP
The note with it: at 0.1 µM.

The target in test [15] is T5, Serine/threonine-protein kinase BRSK1 (Homo sapiens). The note with it: at 1 µM.
Test [16] has as its target T6, Serine/threonine-protein kinase BRSK2 (Homo sapiens) (UniProt Q8IWQ3).
T6 sequence (whole entry): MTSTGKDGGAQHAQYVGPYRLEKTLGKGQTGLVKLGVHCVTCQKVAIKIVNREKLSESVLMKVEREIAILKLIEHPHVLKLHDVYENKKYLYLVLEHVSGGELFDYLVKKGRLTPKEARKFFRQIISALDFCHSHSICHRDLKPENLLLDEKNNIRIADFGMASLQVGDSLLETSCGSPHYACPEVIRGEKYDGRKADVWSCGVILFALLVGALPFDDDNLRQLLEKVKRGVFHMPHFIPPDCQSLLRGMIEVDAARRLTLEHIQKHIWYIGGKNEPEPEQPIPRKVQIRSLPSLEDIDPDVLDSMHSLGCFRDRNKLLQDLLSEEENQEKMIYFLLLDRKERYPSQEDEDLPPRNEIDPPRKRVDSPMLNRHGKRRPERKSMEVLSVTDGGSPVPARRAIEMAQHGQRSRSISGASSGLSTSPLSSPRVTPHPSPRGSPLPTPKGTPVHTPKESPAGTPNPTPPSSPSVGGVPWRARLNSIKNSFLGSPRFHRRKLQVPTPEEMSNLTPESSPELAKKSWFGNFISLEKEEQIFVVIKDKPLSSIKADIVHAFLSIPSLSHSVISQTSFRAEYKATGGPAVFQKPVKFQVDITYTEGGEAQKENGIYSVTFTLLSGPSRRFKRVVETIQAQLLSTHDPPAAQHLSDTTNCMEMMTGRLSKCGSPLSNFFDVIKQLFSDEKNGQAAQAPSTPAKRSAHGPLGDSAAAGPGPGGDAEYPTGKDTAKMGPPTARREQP
The note with it: at 0.1 µM.

Test [17] deals with T6, Serine/threonine-protein kinase BRSK2 (Homo sapiens). The note with it: at 1 µM.
The target in test [18] is Calcium/calmodulin-dependent protein kinase type 1D (Homo sapiens) (UniProt Q8IU85). The note with it: at 0.1 µM.
Chain of Calcium/calmodulin-dependent protein kinase type 1D (Homo sapiens) (Q8IU85 whole entry, looked up): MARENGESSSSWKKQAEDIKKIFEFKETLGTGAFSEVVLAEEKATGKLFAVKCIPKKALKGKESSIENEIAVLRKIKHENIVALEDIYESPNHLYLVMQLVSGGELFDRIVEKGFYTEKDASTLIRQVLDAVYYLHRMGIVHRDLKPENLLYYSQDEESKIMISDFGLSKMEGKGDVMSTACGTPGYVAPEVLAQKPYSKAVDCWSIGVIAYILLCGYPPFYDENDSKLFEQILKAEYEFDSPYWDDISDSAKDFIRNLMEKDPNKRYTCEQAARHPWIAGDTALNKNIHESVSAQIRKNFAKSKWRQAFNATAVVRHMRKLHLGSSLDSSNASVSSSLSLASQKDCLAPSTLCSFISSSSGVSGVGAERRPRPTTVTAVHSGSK
Test [19] has the same target. The note with it: at 1 µM.
Test [20] has as its target Calcium/calmodulin-dependent protein kinase type II subunit alpha (Homo sapiens) (UniProt Q9UQM7). The conditions noted are these: at 0.1 µM.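 Note: reported values are averages (mean inhibition of CAMK2A).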

Molecules are shown by their SMILES.

Chain of Calcium/calmodulin-dependent protein kinase type II subunit alpha (Homo sapiens) (Q9UQM7 whole entry): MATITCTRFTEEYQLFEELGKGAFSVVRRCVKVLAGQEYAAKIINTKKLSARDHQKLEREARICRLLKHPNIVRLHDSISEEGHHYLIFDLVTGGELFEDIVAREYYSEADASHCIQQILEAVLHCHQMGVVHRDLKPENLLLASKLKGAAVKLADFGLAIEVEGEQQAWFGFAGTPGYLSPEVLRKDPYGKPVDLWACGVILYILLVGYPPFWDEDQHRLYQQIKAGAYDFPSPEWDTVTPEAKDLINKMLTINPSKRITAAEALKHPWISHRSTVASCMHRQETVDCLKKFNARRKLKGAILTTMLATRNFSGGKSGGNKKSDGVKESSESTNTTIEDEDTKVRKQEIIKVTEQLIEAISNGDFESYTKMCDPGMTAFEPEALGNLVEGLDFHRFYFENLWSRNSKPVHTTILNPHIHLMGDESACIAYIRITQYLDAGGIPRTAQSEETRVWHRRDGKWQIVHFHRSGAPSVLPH
Chain of Ribosomal protein S6 kinase alpha-6 (Homo sapiens) (Q9UK32 whole entry): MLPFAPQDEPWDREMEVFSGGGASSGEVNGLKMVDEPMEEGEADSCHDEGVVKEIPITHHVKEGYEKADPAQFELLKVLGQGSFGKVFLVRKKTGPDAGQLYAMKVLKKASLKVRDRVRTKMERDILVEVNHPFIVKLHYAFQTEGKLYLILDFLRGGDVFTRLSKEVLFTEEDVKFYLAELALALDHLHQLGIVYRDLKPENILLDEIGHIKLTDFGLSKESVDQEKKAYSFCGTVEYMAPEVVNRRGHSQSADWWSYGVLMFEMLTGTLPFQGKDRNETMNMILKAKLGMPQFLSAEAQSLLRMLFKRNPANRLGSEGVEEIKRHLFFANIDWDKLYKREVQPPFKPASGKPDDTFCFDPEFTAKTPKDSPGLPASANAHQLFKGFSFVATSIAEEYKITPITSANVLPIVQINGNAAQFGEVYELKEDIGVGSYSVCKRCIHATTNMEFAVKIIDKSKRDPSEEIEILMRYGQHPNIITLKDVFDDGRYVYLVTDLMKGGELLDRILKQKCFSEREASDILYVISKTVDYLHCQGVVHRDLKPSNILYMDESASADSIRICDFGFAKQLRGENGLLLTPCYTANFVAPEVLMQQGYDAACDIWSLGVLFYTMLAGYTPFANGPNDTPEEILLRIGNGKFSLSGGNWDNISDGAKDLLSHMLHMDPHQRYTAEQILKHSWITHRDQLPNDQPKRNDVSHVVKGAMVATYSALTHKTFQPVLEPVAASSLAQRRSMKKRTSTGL

For `COC(=O)Nc1nc2cc(Oc3ccc(NC(=O)Nc4cccc(C(=O)O)c4)cc3)ccc2[nH]1`, the inhibition was 1.45% in [1]; 1.3% in test [2]; 1.96% in test [3]; 1.67% in test [4]; 1.89% in [5]; -2.29% in [6]. Also, the inhibition in test [7] is 2.6%; in test [8], 1.04%; in test [9], 4.37%; in test [10], -4.37%; in test [11], 2.8%; in [12] it was 6.73%. Also, the inhibition in test [13] was 8%; in [14], -1.07%; in test [15], 2.91%; in test [16], 2.19%; in test [17], 9.32%; in test [18] it was 0.59%. Moreover, the results for the inhibition in test [19] and in test [20] were -1.87% and 1.77%, respectively.

With `CS(=O)(=O)CCNCc1ccc(-c2ccc3ncnc(Nc4ccc(OCc5cccc(F)c5)c(C(F)(F)F)c4)c3c2)o1`, the inhibition in test [1] stood at 0.81%; in [2] it was 3.21%; in test [3], 3.35%; in test [4], 1.66%; in [5], 2.48%; in test [6], 3.28%. Further, the inhibition was 4.67% in test [7]; 2.01% in test [8]; 3.32% in [9]; 3.2% in test [10]; 3.63% in test [11]; 2.03% in test [12]. The inhibition in test [13] was 0.5%; in [14], -0.9%; in test [15], -1.79%; in [16], 1.37%; in [17] it was 3.52%; in [18] it was -0.13%. Also, the results for the inhibition in [19] and in test [20] were 0.72% and 3.67%, respectively.

Regarding `Nc1ncnc2occ(-c3ccc(NC(=O)Nc4cc(C(F)(F)F)cc(C(F)(F)F)c4)cc3)c12`, the inhibition in test [1] is 5.35%; in [2], -0.37%; in test [3] it was 1.38%; in test [4], 2.27%; in test [5], 2.02%; in test [6], 0.27%. Moreover, the inhibition is -0.52% in test [7]; 1.68% in test [8]; 0.27% in [9]; -0.39% in [10]; 4.79% in test [11]; 1.19% in test [12]. The inhibition in [13] worked out at 2.22%; in test [14] it was 1.78%; in [15], 3.44%; in [16], 1.11%; in [17], 0.11%; in [18] it was 1.67%. Further, the results for the inhibition in [19] and in test [20] were 4.38% and 3.17%, respectively.

As usually defined, the inhibition is the change of the read-out against control, counted positive when it falls.
